Measurements published in paper PMC7862700, “An all-to-all approach to the identification of sequence-specific readers for epigenetic DNA modifications on cytosine”.

What was measured:
Assay in all cases: DAPPL (digital affinity profiling via proximity ligation, sequencing); 10 mM Tris-HCl pH 7.5, 50 mM NaCl, 1 mM DTT, 4% glycerol, room temperature, 30 min; GST-TFs on glutathione beads, 16-mer random dsDNA library, 0.1% formaldehyde crosslink after washing; high values mean tight binding
FEV = molecular target: T1, FEV (Homo sapiens, UniProt Q99581 1-238); settings: protein: recombinant; tags: N-terminal GST; dsDNA, one strand shown
T1 sequence: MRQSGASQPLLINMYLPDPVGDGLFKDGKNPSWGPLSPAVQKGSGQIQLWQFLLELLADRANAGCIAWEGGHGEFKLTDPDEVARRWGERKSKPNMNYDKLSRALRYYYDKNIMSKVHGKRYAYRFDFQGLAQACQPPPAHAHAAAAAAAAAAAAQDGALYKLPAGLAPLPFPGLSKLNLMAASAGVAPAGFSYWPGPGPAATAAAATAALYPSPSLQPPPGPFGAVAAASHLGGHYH
In short: (§1)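 Sequencing on an Illumina NextSeq500 followed washing, crosslinking with 0.1% formaldehyde, proximity ligation (BsaI/T4 ligase, 1 h, 37 °C) and PCR amplification of pools that had been incubated for 30 min at room temperature with 200 nmole of a random double-stranded 16-mer DNA library in Tris/NaCl/DTT/glycerol buffer. Each pool held DNA-barcoded human transcription factors, expressed in yeast as GST fusions and captured on glutathione beads, plus a tag-only sample. Binding signal is a hexamer's read frequency for a factor divided by its frequency in the tag-only sample.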

ETV5 = ETV5 (Homo sapiens, UniProt P41161 1-510); settings: protein: recombinant; tags: N-terminal GST; dsDNA, one strand shown
ETV5, sequence (P41161 whole entry): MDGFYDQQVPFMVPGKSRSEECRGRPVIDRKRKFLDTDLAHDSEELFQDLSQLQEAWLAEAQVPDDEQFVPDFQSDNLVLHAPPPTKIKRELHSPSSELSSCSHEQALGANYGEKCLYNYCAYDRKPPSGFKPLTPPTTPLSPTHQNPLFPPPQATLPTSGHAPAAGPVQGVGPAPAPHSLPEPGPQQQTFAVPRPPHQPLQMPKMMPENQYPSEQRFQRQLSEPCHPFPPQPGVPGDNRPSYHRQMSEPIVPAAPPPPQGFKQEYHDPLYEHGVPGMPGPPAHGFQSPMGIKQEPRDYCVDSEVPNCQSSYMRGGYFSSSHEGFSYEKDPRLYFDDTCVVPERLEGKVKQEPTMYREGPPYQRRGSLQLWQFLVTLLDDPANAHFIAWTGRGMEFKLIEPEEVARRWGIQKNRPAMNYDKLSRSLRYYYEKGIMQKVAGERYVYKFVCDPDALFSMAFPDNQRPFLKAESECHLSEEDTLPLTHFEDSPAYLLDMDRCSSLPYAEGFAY
In short: as §1

HSF1 = HSF1 (Homo sapiens, UniProt Q00613 1-529); settings: protein: recombinant; tags: N-terminal GST; chain copies: 3; dsDNA, one strand shown
HSF1, sequence (Q00613 whole entry): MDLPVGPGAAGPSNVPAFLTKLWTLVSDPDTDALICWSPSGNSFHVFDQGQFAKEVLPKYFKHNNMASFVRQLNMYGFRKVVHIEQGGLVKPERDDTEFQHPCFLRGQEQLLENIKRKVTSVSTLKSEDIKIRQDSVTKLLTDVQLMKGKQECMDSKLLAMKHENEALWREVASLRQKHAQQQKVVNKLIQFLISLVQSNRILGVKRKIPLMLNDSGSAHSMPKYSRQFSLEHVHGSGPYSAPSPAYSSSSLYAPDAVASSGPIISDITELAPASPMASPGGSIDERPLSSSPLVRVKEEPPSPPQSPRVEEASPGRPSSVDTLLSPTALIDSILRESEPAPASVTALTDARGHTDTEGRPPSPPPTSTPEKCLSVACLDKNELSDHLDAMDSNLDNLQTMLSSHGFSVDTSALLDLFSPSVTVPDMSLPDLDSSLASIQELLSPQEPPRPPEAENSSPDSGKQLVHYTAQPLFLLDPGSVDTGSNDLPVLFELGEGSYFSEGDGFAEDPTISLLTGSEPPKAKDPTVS
In short: as §1

SPIC = molecular target: T2, SPIC (Homo sapiens, UniProt Q8N5J4 1-248); settings: protein: recombinant; tags: N-terminal GST; dsDNA, one strand shown
T2 sequence: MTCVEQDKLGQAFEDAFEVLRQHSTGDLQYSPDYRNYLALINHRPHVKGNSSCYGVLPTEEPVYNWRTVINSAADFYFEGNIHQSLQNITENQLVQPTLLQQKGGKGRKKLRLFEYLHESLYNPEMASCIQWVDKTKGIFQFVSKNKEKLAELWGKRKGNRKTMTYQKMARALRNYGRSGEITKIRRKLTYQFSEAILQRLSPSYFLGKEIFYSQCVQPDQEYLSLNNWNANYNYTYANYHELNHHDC
In short: as §1

ELF4 = ELF4 (Homo sapiens, UniProt Q99607 1-663); settings: protein: recombinant; tags: N-terminal GST; dsDNA, one strand shown
ELF4, sequence (Q99607 whole entry): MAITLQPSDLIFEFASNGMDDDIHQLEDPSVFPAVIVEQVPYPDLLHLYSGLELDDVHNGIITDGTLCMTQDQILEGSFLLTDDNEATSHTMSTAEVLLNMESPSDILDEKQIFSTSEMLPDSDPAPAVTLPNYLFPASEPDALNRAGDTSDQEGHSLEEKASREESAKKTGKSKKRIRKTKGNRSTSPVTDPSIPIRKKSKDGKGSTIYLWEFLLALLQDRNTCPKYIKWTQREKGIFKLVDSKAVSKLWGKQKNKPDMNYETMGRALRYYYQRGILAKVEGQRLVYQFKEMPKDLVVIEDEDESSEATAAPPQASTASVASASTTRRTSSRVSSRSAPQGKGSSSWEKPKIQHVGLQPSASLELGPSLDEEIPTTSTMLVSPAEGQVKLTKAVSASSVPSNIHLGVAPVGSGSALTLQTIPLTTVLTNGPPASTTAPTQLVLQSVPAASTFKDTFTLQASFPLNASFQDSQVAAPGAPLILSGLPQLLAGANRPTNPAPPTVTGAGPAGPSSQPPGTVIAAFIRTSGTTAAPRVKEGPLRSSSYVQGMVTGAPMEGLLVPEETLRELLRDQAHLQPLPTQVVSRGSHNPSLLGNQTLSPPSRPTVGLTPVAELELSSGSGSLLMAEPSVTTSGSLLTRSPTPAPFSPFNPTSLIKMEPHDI
In short: as §1

ELK4 = molecular target: T3, ELK4 (Homo sapiens, UniProt P28324-2 1-405); settings: protein: recombinant; tags: N-terminal GST; dsDNA, one strand shown
T3 sequence: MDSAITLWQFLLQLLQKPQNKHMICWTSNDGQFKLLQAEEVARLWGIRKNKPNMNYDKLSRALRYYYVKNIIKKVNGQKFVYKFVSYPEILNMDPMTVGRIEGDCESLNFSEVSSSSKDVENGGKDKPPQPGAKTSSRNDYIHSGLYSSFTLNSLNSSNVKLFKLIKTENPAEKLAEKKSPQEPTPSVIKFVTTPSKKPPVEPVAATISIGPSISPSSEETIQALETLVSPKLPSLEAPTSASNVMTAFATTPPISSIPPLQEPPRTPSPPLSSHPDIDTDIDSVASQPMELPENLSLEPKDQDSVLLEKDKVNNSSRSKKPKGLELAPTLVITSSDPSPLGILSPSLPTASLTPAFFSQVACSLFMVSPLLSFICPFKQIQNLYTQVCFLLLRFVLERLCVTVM
In short: as §1

ETV2 = molecular target: T4, ETV2 (Homo sapiens, UniProt O00321 1-342); settings: protein: recombinant; tags: N-terminal GST; dsDNA, one strand shown
T4 sequence: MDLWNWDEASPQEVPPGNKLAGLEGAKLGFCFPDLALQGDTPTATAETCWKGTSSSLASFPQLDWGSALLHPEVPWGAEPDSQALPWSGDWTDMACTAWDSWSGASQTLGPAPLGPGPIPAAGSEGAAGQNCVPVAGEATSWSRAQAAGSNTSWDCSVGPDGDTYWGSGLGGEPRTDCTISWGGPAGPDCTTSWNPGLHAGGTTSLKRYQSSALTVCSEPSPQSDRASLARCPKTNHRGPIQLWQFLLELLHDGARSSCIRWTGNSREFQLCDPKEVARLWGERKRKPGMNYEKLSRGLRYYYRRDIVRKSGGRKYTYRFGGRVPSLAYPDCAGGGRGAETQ
In short: as §1

ELF3 = molecular target: T5, ELF3 (Homo sapiens, UniProt P78545 1-371); settings: protein: recombinant; tags: N-terminal GST; dsDNA, one strand shown
T5 sequence: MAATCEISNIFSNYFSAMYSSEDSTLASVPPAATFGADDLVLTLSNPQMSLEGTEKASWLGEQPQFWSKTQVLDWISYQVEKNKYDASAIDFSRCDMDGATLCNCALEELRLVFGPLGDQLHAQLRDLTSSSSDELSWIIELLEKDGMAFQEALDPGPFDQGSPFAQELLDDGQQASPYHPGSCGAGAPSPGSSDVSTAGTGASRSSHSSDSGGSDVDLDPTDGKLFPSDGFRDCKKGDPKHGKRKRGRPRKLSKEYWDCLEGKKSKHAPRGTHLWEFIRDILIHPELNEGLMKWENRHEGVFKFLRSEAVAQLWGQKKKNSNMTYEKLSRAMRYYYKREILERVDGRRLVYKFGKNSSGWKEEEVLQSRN
In short: as §1

CRX = CRX (Homo sapiens, UniProt O43186 1-299); settings: protein: recombinant; tags: N-terminal GST; dsDNA, one strand shown
CRX, sequence (O43186 whole entry): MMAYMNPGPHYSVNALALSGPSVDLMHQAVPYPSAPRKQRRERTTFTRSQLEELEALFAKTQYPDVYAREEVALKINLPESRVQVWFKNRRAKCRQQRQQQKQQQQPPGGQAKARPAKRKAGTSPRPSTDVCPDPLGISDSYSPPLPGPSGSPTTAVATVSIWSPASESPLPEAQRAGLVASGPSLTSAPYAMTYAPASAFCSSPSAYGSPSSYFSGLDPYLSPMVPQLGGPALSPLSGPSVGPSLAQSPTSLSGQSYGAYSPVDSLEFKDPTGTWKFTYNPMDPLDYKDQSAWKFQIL
In short: as §1

ETV1 = ETV1 (Homo sapiens, UniProt P50549 1-477); settings: protein: recombinant; tags: N-terminal GST; dsDNA, one strand shown
ETV1, sequence (P50549 whole entry): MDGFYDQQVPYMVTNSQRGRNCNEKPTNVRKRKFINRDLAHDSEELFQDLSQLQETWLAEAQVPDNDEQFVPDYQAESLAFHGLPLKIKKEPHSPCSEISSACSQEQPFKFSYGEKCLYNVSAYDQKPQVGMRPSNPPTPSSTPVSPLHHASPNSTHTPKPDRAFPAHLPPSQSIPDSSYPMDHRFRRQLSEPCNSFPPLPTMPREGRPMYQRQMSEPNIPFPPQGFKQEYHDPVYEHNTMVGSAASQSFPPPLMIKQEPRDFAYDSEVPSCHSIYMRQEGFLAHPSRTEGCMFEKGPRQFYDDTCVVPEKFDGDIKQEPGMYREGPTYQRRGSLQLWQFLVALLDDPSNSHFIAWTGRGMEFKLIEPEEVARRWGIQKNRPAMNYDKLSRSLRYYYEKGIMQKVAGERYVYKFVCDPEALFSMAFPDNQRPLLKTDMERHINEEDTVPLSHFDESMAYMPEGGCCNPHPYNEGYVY
In short: as §1

Sequence	binding signal (FEV)	binding signal (ETV5)	binding signal (HSF1)	binding signal (SPIC)	binding signal (ELF4)	binding signal (ELK4)	binding signal (ETV2)	binding signal (ELF3)	binding signal (CRX)	binding signal (ETV1)
AAACCA	1.22 fold enrichment (6-mer frequency, TF over GST control)	1.15 fold enrichment (6-mer frequency, TF over GST control)	1.09 fold enrichment (6-mer frequency, TF over GST control)	1.16 fold enrichment (6-mer frequency, TF over GST control)	1.2 fold enrichment (6-mer frequency, TF over GST control)	1.26 fold enrichment (6-mer frequency, TF over GST control)	1.14 fold enrichment (6-mer frequency, TF over GST control)	1.17 fold enrichment (6-mer frequency, TF over GST control)	1.14 fold enrichment (6-mer frequency, TF over GST control)	1.09 fold enrichment (6-mer frequency, TF over GST control)
AAAACC	1.24 fold enrichment (6-mer frequency, TF over GST control)	1.18 fold enrichment (6-mer frequency, TF over GST control)	1.09 fold enrichment (6-mer frequency, TF over GST control)	1.15 fold enrichment (6-mer frequency, TF over GST control)	1.19 fold enrichment (6-mer frequency, TF over GST control)	1.22 fold enrichment (6-mer frequency, TF over GST control)	1.15 fold enrichment (6-mer frequency, TF over GST control)	1.17 fold enrichment (6-mer frequency, TF over GST control)	1.19 fold enrichment (6-mer frequency, TF over GST control)	1.19 fold enrichment (6-mer frequency, TF over GST control)
GCTGAT	1.07 fold enrichment (6-mer frequency, TF over GST control)	1.11 fold enrichment (6-mer frequency, TF over GST control)	1.16 fold enrichment (6-mer frequency, TF over GST control)	1.19 fold enrichment (6-mer frequency, TF over GST control)	1.19 fold enrichment (6-mer frequency, TF over GST control)	1.25 fold enrichment (6-mer frequency, TF over GST control)	1.08 fold enrichment (6-mer frequency, TF over GST control)	1.16 fold enrichment (6-mer frequency, TF over GST control)	1.39 fold enrichment (6-mer frequency, TF over GST control)	1.2 fold enrichment (6-mer frequency, TF over GST control)
CTATAC	1.3 fold enrichment (6-mer frequency, TF over GST control)	1.22 fold enrichment (6-mer frequency, TF over GST control)	1.14 fold enrichment (6-mer frequency, TF over GST control)	1.21 fold enrichment (6-mer frequency, TF over GST control)	1.29 fold enrichment (6-mer frequency, TF over GST control)	1.07 fold enrichment (6-mer frequency, TF over GST control)	1.4 fold enrichment (6-mer frequency, TF over GST control)	1.24 fold enrichment (6-mer frequency, TF over GST control)	1.19 fold enrichment (6-mer frequency, TF over GST control)	1.29 fold enrichment (6-mer frequency, TF over GST control)
CTCTAC	1.57 fold enrichment (6-mer frequency, TF over GST control)	1.33 fold enrichment (6-mer frequency, TF over GST control)	1.37 fold enrichment (6-mer frequency, TF over GST control)	1.51 fold enrichment (6-mer frequency, TF over GST control)	1.46 fold enrichment (6-mer frequency, TF over GST control)	1.38 fold enrichment (6-mer frequency, TF over GST control)	1.35 fold enrichment (6-mer frequency, TF over GST control)	1.47 fold enrichment (6-mer frequency, TF over GST control)	1.18 fold enrichment (6-mer frequency, TF over GST control)	1.4 fold enrichment (6-mer frequency, TF over GST control)
AAATCA	1.2 fold enrichment (6-mer frequency, TF over GST control)	1.26 fold enrichment (6-mer frequency, TF over GST control)	1.17 fold enrichment (6-mer frequency, TF over GST control)	1.18 fold enrichment (6-mer frequency, TF over GST control)	1.24 fold enrichment (6-mer frequency, TF over GST control)	1.23 fold enrichment (6-mer frequency, TF over GST control)	1.39 fold enrichment (6-mer frequency, TF over GST control)	1.27 fold enrichment (6-mer frequency, TF over GST control)	1.33 fold enrichment (6-mer frequency, TF over GST control)	1.18 fold enrichment (6-mer frequency, TF over GST control)
ATTCCT	1.34 fold enrichment (6-mer frequency, TF over GST control)	1.39 fold enrichment (6-mer frequency, TF over GST control)	1.57 fold enrichment (6-mer frequency, TF over GST control)	1.27 fold enrichment (6-mer frequency, TF over GST control)	1.39 fold enrichment (6-mer frequency, TF over GST control)	1.22 fold enrichment (6-mer frequency, TF over GST control)	1.45 fold enrichment (6-mer frequency, TF over GST control)	1.2 fold enrichment (6-mer frequency, TF over GST control)	1.33 fold enrichment (6-mer frequency, TF over GST control)	1.28 fold enrichment (6-mer frequency, TF over GST control)
ACGACT	1.28 fold enrichment (6-mer frequency, TF over GST control)	1.15 fold enrichment (6-mer frequency, TF over GST control)	1.2 fold enrichment (6-mer frequency, TF over GST control)	1.26 fold enrichment (6-mer frequency, TF over GST control)	1.23 fold enrichment (6-mer frequency, TF over GST control)	1.39 fold enrichment (6-mer frequency, TF over GST control)	1.27 fold enrichment (6-mer frequency, TF over GST control)	1.11 fold enrichment (6-mer frequency, TF over GST control)	1.19 fold enrichment (6-mer frequency, TF over GST control)	1.29 fold enrichment (6-mer frequency, TF over GST control)
